Outcome and AC50 data for 21 compounds are collected here from PubChem BioAssay (EPA / NIEHS).

Active and inactive are the calls of the source. How the source made its calls: active means hit-call score of the fitted dose curve at least 0.9, where 1 is the maximum; inactive means score below 0.9.

Common to all, as to settings: mRNA level, 48 h; actives raise or lower the signal
Read-out in experiment [1]: Hypoxia-inducible factor 1-alpha (Homo sapiens) (UniProt Q16665)
Description: LTEA_HepaRG_HIF1A: Life Technologies and Expression Analysis (LTEA) Assay for Hypoxia-inducible factor 1 (HIF1A) Trancription factor using HepaRG (AID 2283503).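 Further: HIF1A transcript by TaqMan qRT-PCR normalized to ACTB GAPDH and POLR2A.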 A digest of the protocol: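 HepaRG, 48 h exposure, 8-pt half-log series from 100 uM, 0.5% DMSO vehicle, duplicates. Readout: HIF1A transcript by qRT-PCR (Fluidigm array), housekeeping-normalised. Bidirectional curve fit vs DMSO baseline.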

Read-out in experiment [2]: 3-Hydroxy-3-Methylglutaryl-CoA Synthase 2 (HMGCS2), HMGCS2 (gene 3158)
Description: LTEA_HepaRG_HMGCS2: Life Technologies and Expression Analysis (LTEA) Assay for 3-Hydroxy-3-Methylglutaryl-CoA Synthase 2 (HMGCS2) using HepaRG (AID 2283504). A digest of the protocol: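 Expression of HMGCS2 in human HepaRG liver cells is measured by qRT-PCR 48 h after dosing (highest 100 uM, half-log series, 0.5% DMSO). Values come from bidirectional concentration-response fitting with DMSO as baseline.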

Read-out in experiment [3]: HGF (gene 3082)
Description: LTEA_HepaRG_HGF: Life Technologies and Expression Analysis (LTEA) Assay for Hepatocyte Growth Facto (HGF) using HepaRG (AID 2283505). The method, boiled down:
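Gain or loss of HGF mRNA in human HepaRG liver cells after 48 h chemical exposure; eight concentrations up to 100 uM with 0.5% DMSO vehicle, quantified by TaqMan qRT-PCR.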

Read-out in experiment [4]: Insulin Like Growth Factor 1 (IGF1), IGF1 (gene 3479)
Description: LTEA_HepaRG_IGF1: Life Technologies and Expression Analysis (LTEA) Assay for Insulin Like Growth Factor 1 (IGF1) using HepaRG (AID 2283506). The method, boiled down:
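Using human HepaRG liver cells, IGF1 transcript induction or suppression is measured 48 h after dosing across eight concentrations capped at 100 uM. Values derive from bidirectional concentration-response fitting with DMSO as baseline.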

Read-out in experiment [5]: Intercellular Adhesion Molecule 1 (ICAM1), ICAM1 (gene 3383)
As to the kind of experiment: LTEA_HepaRG_ICAM1: Life Technologies and Expression Analysis (LTEA) Assay for Intercellular Adhesion Molecule 1 (ICAM1) using HepaRG (AID 2283507). The method, boiled down: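 Gain or loss of transcript in HepaRG hepatic cells is quantified by qRT-PCR after 48 h chemical exposure (up to 100 uM, half-log steps), with DMSO as baseline.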

Read-out in experiment [6]: Insulin-like growth factor-binding protein 1 (IGFBP1), IGFBP1 (gene 3484)
As to the kind of experiment: LTEA_HepaRG_IGFBP1: Life Technologies and Expression Analysis (LTEA) Assay for Insulin-like growth factor-binding protein 1 (IGFBP1) using HepaRG (AID 2283508). The method, boiled down:
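mRNA induction or loss was quantified by qRT-PCR after 48 h chemical exposure of human HepaRG cells, with 0.5% DMSO as vehicle and baseline. Concentration-response over eight points up to 100 uM.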

Read-out in experiment [7]: Interleukin 6 (IL6), IL6 (gene 3569)
As to the kind of experiment: LTEA_HepaRG_IL6: Life Technologies and Expression Analysis (LTEA) Assay for Interleukin 6 (IL6) using HepaRG (AID 2283509). The method, boiled down: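 HepaRG, ~100,000 cells/well, 48 h pre-culture; serum-free induction medium; cmpd 8-pt half-log from 100 uM, 0.5% DMSO, duplicate, 48 h. Lysis in RLT, TaqMan qRT-PCR; gain or loss vs DMSO.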

Read-out in experiment [8]: Interleukin 6 Receptor (IL6R), IL6R (gene 3570)
Description: LTEA_HepaRG_IL6R: Life Technologies and Expression Analysis (LTEA) Assay for Interleukin 6 Receptor (IL6R) using HepaRG (AID 2283510).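 On AC50: differentiated human HepaRG liver cells in serum-free induction medium; TaqMan qRT-PCR signal normalized to ACTB GAPDH and POLR2A housekeeping genes.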 The method, boiled down:
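Concentration-response in human liver HepaRG cells: eight concentrations from 100 uM downward by half-logs, 48 h exposure, 0.5% DMSO vehicle. IL6R mRNA change measured by qRT-PCR and fitted in both directions relative to vehicle.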

Read-out in experiment [9]: Potassium channel subfamily K member 1 (KCNK1), KCNK1 (gene 3775)
Description: LTEA_HepaRG_KCNK1: Life Technologies and Expression Analysis (LTEA) Assay for Potassium channel subfamily K member 1 (KCNK1) using HepaRG (AID 2283511). The method, boiled down:
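Gain or loss of KCNK1 mRNA is the read-out, quantified by qRT-PCR against three housekeeping genes after 48 h chemical treatment of human HepaRG liver cells. Concentrations ran from 100 uM downward in half-log steps, vehicle 0.5% DMSO.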

Read-out in experiment [10]: Keratin 19 (KRT19), KRT19 (gene 3880)
As to the kind of experiment: LTEA_HepaRG_KRT19: Life Technologies and Expression Analysis (LTEA) Assay for Keratin 19 (KRT19) using HepaRG (AID 2283512). The method, boiled down:
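Gene-expression endpoint in the human liver line HepaRG after 48 h exposure to up to 100 uM test chemical with 0.5% DMSO vehicle; KRT19 mRNA by qRT-PCR, analyzed bidirectionally versus DMSO.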

Chain of Hypoxia-inducible factor 1-alpha (Homo sapiens) (Q16665 whole entry, looked up): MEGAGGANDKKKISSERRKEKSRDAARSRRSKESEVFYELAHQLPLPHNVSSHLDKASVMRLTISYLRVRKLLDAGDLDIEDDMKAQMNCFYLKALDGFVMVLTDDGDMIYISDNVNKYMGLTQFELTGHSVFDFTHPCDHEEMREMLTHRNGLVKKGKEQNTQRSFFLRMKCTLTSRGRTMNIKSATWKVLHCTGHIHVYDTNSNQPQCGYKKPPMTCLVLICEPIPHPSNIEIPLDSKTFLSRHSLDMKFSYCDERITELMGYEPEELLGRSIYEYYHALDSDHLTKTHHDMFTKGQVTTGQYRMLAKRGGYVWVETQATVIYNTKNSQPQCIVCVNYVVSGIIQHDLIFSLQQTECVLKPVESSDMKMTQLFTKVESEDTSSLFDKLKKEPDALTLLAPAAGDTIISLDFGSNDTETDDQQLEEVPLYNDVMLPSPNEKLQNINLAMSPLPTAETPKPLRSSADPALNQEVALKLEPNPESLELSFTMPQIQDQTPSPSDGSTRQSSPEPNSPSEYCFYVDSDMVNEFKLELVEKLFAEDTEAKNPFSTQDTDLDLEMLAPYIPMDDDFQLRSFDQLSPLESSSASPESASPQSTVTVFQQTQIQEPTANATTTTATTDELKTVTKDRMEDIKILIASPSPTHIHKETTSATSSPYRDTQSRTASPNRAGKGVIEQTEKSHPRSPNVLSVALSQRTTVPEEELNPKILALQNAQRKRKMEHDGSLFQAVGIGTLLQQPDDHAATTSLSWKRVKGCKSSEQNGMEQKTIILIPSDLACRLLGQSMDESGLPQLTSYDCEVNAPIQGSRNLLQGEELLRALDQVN

For `CC(C)CCO`, the outcome in experiment [1], in experiment [2], in experiment [3], in experiment [4], in experiment [5] and in experiment [6] was inactive. The outcome in experiment [7], in experiment [8], in experiment [9] and in [10] was inactive.
What is called AC50 is the midpoint of the concentration-response curve, whichever way the signal moves. Regarding `Cc1[nH]cnc1C[C@H]1CCc2c(C)c3ccccc3n2C1=O`, the AC50 in experiment [1] is 24.3 µM (active); in [2], 23.8 µM (active); in [3] it was 10.2 µM (active); in experiment [4] it was 17.8 µM (active); in [5] it was 35.9 µM (active); in [6] it was 37.2 µM (active). Besides, the AC50 was 84 µM (active) in experiment [7], 79.3 µM (active) in experiment [8], 58.7 µM (active) in [9] and 11.5 µM (active) in [10].
As for `CCCC(=O)OCC`, the compound was classed as inactive in experiment [1], in experiment [2], in experiment [3], in experiment [4], in experiment [5] and in experiment [6]. Also, the compound was called inactive in [7], in experiment [8] and in [9].
For `Cc1ccc(S(=O)(=O)O)cc1C`, the compound was classed as inactive in [1], in [2], in experiment [3], in experiment [4], in experiment [5] and in experiment [6]. Moreover, the call in experiment [7], in experiment [8], in [9] and in [10] was inactive.
With `C[C@](N)(Cc1ccc(O)c(O)c1)C(=O)O`, the compound was called inactive in experiment [1], in experiment [2], in experiment [3], in experiment [4], in experiment [5] and in [6]. The result in [7], in experiment [8] and in experiment [9] was inactive.
In the case of `COC(=O)c1c(Cl)c(Cl)c(C(=O)OC)c(Cl)c1Cl`, the compound was called inactive in [1], in experiment [2], in experiment [3], in experiment [4], in [5] and in experiment [6]. Also, the compound was called inactive in [7], in experiment [8], in experiment [9] and in experiment [10].
With `COC(=O)CC(=O)OC`, the compound was classed as inactive in [1], in experiment [2], in [3], in [4], in experiment [5] and in experiment [6]. The compound was called inactive in experiment [7], in experiment [8], in experiment [9] and in [10].
As for `COc1cccc(-c2ccc(/C=C\CN3CCCCCC3)cc2Cl)c1`, the AC50 in experiment [1] was 83 µM (active); in [2], 83.9 µM (active); in experiment [4] it was 66.7 µM (active); in experiment [5], 75.7 µM (active); in [6], 74.5 µM (active); in experiment [7], 74.8 µM (active). Further, the AC50 is 79.3 µM (active) in [9] and 45.2 µM (active) in experiment [10]. Moreover, the compound was called inactive in experiment [3] and in [8].
With `COc1ccc(/C=C/S(=O)(=O)NC(=O)c2ccc(C)cc2Cl)cc1`, the compound was classed as inactive in [1], in [2], in [3], in experiment [4], in experiment [5] and in experiment [6]. The outcome in [7], in [8], in [9] and in experiment [10] was inactive.
For the compound `C1=CCCC=CCCC=CCC1`, the outcome in [1], in experiment [2], in [3], in experiment [4], in [5] and in experiment [6] was inactive. Also, the compound was classed as inactive in experiment [7], in experiment [8], in experiment [9] and in experiment [10].
Take `CC(=O)OCCC(C)C`: the compound was called inactive in [1], in experiment [2], in experiment [3], in experiment [4], in [5] and in [6]. Moreover, the result in [7], in experiment [8], in [9] and in [10] was inactive.
For `CC/C(=C\C(=N/O)C(N)=O)C(C)[N+](=O)[O-]` (stereo not drawn), the outcome in [1], in experiment [2], in [3], in experiment [4], in experiment [5] and in experiment [6] was inactive. The outcome in [7], in [8], in experiment [9] and in [10] was inactive.
On to `O=c1[nH]c2ccc(S(=O)CCN3CCC(Cc4ccc(F)cc4)CC3)cc2o1` (stereo not drawn), for which the compound was called inactive in experiment [1], in experiment [3], in experiment [4], in [5], in [8] and in experiment [9]. The AC50 in experiment [2] is 74.7 µM (active); in [6], 89.7 µM (active); in experiment [7], 63 µM (active); in experiment [10], 67.3 µM (active).
`CC1(C)C(=O)N(Br)C(=O)N1Br`: the compound was classed as inactive in [1], in experiment [2], in experiment [3], in experiment [4], in experiment [5] and in [6]. The outcome in experiment [7], in [8], in [9] and in experiment [10] was inactive.
Turning to `CCCCCCCCCCCCCCCO`, the result in [1], in experiment [2], in [3], in experiment [4], in [5] and in experiment [6] was inactive. Further, the compound was classed as inactive in [7], in [8], in [9] and in experiment [10].
In the case of `C=CC(=C)CCC=C(C)C`, the compound was called inactive in experiment [1], in [2], in [3], in experiment [4], in experiment [5] and in [6]. For the same compound, the compound was called inactive in experiment [7], in experiment [8], in experiment [9] and in experiment [10].
Consider `Oc1ccc2c(c1)-c1ccccc1C2`, for which the result in experiment [1], in experiment [2], in experiment [3], in experiment [4], in experiment [5] and in experiment [6] was inactive. In addition, the compound was called inactive in [7], in [8] and in [9]. For the same compound, in [10], the AC50 was 25 µM (active).
Consider `CCOc1cccc(-n2cc(C(=O)N3CCN(c4cc(C(=O)O)c5ccccc5c4)CC3)nc2-c2ccc(C)cc2)c1`, for which the AC50 in [1] is 75 µM (active); in [2], 33.7 µM (active); in experiment [3] it was 21.1 µM (active); in experiment [4], 26.6 µM (active); in [6], 12.9 µM (active); in experiment [7], 74.2 µM (active). Besides, the figures for the AC50 in experiment [8] and in experiment [10] were 68.9 µM (active) and 16.2 µM (active), respectively. Moreover, the compound was called inactive in [5] and in experiment [9].
For `CC(C)=CCCC(C)=CC=O`, the result in experiment [1], in [2], in experiment [3], in [4], in experiment [5] and in [6] was inactive. In addition, the call in experiment [7], in [8], in [9] and in experiment [10] was inactive.
For the compound `CNS(=O)(=O)c1cc(C(=O)N2CCC(CCN3C4CCC3CC(n3c(C)nc5ccccc53)C4)(c3cccc(F)c3)CC2)c(Cl)cc1F` (stereo not drawn), the call in experiment [1], in experiment [3], in [7], in experiment [8] and in [9] was inactive. The AC50 was 23.5 µM (active) in [2]; 16.3 µM (active) in experiment [4]; 26.4 µM (active) in experiment [5]; 30.5 µM (active) in experiment [6]; 18.3 µM (active) in [10].
On to `CCCCCCCCO`, for which the outcome in experiment [1], in experiment [2], in [3], in [4], in [5] and in [6] was inactive. Further, the result in [7], in experiment [8] and in experiment [10] was inactive. Moreover, in experiment [9], the AC50 was 83.9 µM (active).
